Assay outcomes (PubChem BioAssay)
Efflux pump inh – inhibitors of Candida efflux pumps in yeast, primary screen, S. cerevisiae, Nile Red, multiplex; S. cerevisiae Candida pump triplex; actives 0.44% (n = 330,000); inhibition, % at 10 µM;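 active = plate passing quality check with inhibition over a set limit, or well fluorescence over plate mean plus 4 SD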;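 also: Nile Red retained in pooled yeast measured as flow cytometry median fluorescence; 0% = buffer negative control and 100% = Enniatin B positive control; higher means more Nile Red kept so more efflux inhibition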
ALR inh – inhibitors of human ALR sulfhydryl oxidase, primary screen, biochemical, H2O2 detection, HRP-luminol luminescence, single point; purified ALR, DTT oxidation; inhibition, % (no concentration beside the values); actives 3.8% (n = 290,000);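 active = mean replicate inhibition above about 79%, with every replicate also reaching it, limit read from the data; inconclusive = only one of the two criteria met; inactive = mean below limit and not every replicate reaching it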
HDAC3 inh – HDAC3 deacetylase inhibitors, primary screen, biochemical, fluorescence, cell-free homogeneous. recombinant HDAC3, fluorogenic peptide/trypsin coupled. inhibition, % at 8.3 µM. Histone deacetylase 3 (Homo sapiens), O15379. actives 0.15% (n = 320,000); in the data active = inhibition above about 26%, passing the limit was not always enough; inconclusive = no clear call, values can overlap the other calls
Rtt109 HAT inh – inhibitors of C. albicans Rtt109/Vps75 HAT, primary screen, biochemical, ThioGlo CoA-SH fluorescence, plate reader; Histone acetyltransferase RTT109 (Candida albicans (strain SC5314 / ATCC MYA-2876)), …; purified Rtt109/Vps75, 4 h; inhibition, % at 34.9 µM; actives 0.16% (n = 330,000);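 active = inhibition of at least 50% in every replicate; inconclusive = best replicate reaches 50% inhibition but some replicates fall short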
Target sequence (Q5AAJ8 whole entry, looked up): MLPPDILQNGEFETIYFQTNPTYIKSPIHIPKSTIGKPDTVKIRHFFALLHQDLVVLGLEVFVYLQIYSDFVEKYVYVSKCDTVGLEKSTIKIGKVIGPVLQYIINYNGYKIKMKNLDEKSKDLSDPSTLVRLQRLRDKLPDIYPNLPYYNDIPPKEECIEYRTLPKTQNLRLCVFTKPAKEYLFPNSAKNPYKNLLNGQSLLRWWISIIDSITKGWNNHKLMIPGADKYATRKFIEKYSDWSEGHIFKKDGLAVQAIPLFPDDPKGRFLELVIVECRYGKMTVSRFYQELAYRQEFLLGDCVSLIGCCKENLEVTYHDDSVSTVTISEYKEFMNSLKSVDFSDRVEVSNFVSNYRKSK
GRK2 aptamer HTS – compounds blocking aptamer binding on GRK2 – biochemical, human GRK2, bead flow cytometry, HTS, primary screen; FAM-aptamer displacement from GRK2; AID 488847, 2010; inhibition of aptamer binding, % at 10 µM; Beta-adrenergic receptor kinase 1 (Homo sapiens), P25098; actives 0.59% (n = 330,000);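 active = inhibition of aptamer binding above 40%, roughly 3 SD of noise, on plates passing a quality check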;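 also: median bead fluorescence of bound FAM aptamer so fluorescent compounds give negative values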
Rce1 inhib – yeast Rce1p protease inhibitors, primary screen, biochemical, fluorescence, cell-free homogeneous | AID 2563, 2010 | actives 0.27% (n = 290,000) | yeast membranes, quenched prenylated peptide cleavage fluorescence | calls only;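 active = fall in fluorescence gain of 50% or more versus controls, with final raw signal at or below 3038400; inconclusive = same 50% fall but final raw signal above 3038400; inactive = fall in fluorescence gain under 50%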;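 also: plate controls were neutral control wells for no effect and wells lacking membranes for full effect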
Target sequence (Q03530 whole entry, looked up): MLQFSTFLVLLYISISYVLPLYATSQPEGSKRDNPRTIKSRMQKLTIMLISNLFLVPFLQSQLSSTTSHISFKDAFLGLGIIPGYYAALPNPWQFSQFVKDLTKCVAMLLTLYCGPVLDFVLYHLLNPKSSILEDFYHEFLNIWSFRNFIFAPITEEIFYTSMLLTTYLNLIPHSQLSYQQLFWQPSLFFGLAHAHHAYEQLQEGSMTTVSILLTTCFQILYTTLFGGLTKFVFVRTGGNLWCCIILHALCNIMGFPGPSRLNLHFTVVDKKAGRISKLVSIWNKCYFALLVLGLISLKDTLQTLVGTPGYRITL
GRK2 inh confirm – GRK2 aptamer-displacing inhibitors, retest, confirmation, biochemical, cherry pick 1, bead flow cytometry | shares compounds with GRK2 aptamer HTS | bead-bound GRK2, FAM-aptamer displacement | aptamer displacement, % at 10 µM | actives 4% (n = 2,000);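 active = aptamer displacement above 40%, near three times the noise of non-fluorescent compounds, on plates passing quality checks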;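 also: negative values mostly reflect intrinsic compound fluorescence rather than true enhancement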
Aptamer quench – fluorescent aptamer quenching in GRK2 counter-screen dose response | shares compounds with GRK2 aptamer HTS | Fluorescent RNA aptamer beads, flow cytometry; active compounds read high | fluorescence change (kMESF span), kMESF (test concentration not listed) | 110 tested, under 10 active;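 active = compounds whose bead fluorescence drops by more than 37 kMESF across the dose range, marking them as dye quenchers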
FAM quench CP1 – aptamer fluorescence quenching in GRK2 counter-screen; Carboxyfluorescein RNA aptamer on beads, flow cytometry quenching; active compounds read low; 2,000 tested, under 10 active; fluorescence response (% of DMSO), % at 10 µM; shares compounds with GRK2 aptamer HTS;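 active = compounds that quench the bead-bound fluorescent RNA probe, cutting fluorescence to under half of the solvent control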;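 also: counterscreen run without GRK2 so only probe quenching by compound is measured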
GRK2 confirm 2 – GRK2 aptamer-displacing inhibitors, hit retest, confirmation, biochemical, cherry pick 2, bead flow cytometry. inhibition of aptamer binding, % at 10 µM. shares compounds with GRK2 aptamer HTS. AID 504782, 2011. 360 tested, under 10 active. bead-bound GRK2, FAM-aptamer displacement;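 active = inhibition of aptamer binding above 40%, about triple the noise seen with nonglowing compounds, on plates passing quality control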;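 also: negative values mostly come from compounds that fluoresce themselves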
FAM quench CP2 – aptamer fluorescence quenching in GRK2 counter-screen. fluorescence response vs DMSO, % at 10 µM. 360 tested, under 10 active. carboxyfluorescein RNA aptamer beads, flow cytometry quenching; active compounds read low. shares compounds with GRK2 aptamer HTS;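 active = response vs DMSO under 50%, meaning signal dropped by over half, treated as fluorescence quencher; inconclusive = no clear call, values can overlap the other calls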;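 also: labelled aptamer on streptavidin beads without GRK2 as a quench counter-screen; 100% = bead fluorescence of DMSO wells and lower means quenching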
Numbers without * were called inactive; i = inactive; ? = inconclusive; . = not tested or not shown. Most compounds without a hit are left out; they make up all but 4.5% or so of the library.

SMILES | Efflux pump inh | ALR inh | HDAC3 inh | Rtt109 HAT inh | GRK2 aptamer HTS | Rce1 inhib | GRK2 inh confirm | FAM quench CP1 | others
O=S(=O)(c1ccc2c(c1)CCCN2)N1CCCC1 | 0 | . | -2 | -5 | 0 | . | . | .
COC(=O)[C@H](C(C)C)N(Cc1ccccc1)S(=O)(=O)CCNC1CCCC1 | -1 | . | . | 1 | 0 | . | . | .
Nc1nc(N)nc(-c2ccccc2-c2nc(N)nc(N)n2)n1 | 0 | 4 | -1 | -3 | 0 | i | . | .
Cc1ccc(SCC(=O)Nc2nnc(C(C)(C)C)s2)cc1 | 0 | -1 | 3 | -1 | 1 | i | . | .
Cc1ccc2nc(SCC(=O)Nc3ccc4c(c3)OCCO4)[nH]c2c1 | 0 | 5 | 2 | 9 | 1 | i | . | . | GRK2 confirm 2=19;FAM quench CP2=101
CSc1nnc(NC(=O)c2ccc(S(=O)(=O)N3CCOCC3)cc2)s1 | 0 | -12 | 4 | -4 | 5 | i | . | .
Cc1ccc2c(c1)c1c(n2CC(O)CN2CCOCC2)CCCC1 (centres undefined) | 0 | 9 | -8 | . | 1 | i | . | .
C=C(C)CNC(=O)C1CCC(=O)N(CCCc2ccccc2)C1 (centres undefined) | 0 | . | 1 | 0 | 1 | i | . | .
N#Cc1c(-c2ccncc2)c2c([nH]c1=S)CCCC2 | 0 | . | 5 | 6 | 4 | i | . | .
CC(C)CNC(=O)c1ccccc1NC(=O)c1ccc(CSc2ccccc2)cc1 | -1 | -3 | 2 | 1 | 0 | i | . | .
Cc1ccc(S(=O)(=O)N(C)CC(=O)OCC(=O)NC(=O)NC(C)C)cc1 | 0 | 4 | . | 4 | 0 | i | . | .
CN(CCOc1ccccc1)C(=O)C1CCC(=O)N(CCc2ccc(Cl)cc2)C1 (centres undefined) | 0 | -9 | 2 | 0 | 0 | i | 0 | 96
CCOc1ccc(C(C)NC(=O)C2CCC2)cc1 (centres undefined) | 0 | 2 | -5 | 8 | 100* | i | . | . | GRK2 confirm 2=-10;FAM quench CP2=101
COc1ccc(CC(=O)Nc2ccc(-c3nc4cc(C)ccc4o3)c(O)c2)cc1OC | 0 | -10 | -4 | 3 | 71* | i | -21 | 109
CCN(CC(=O)Nc1c(F)cccc1F)C(=O)c1cc2ccccc2oc1=O | 0 | . | . | -1 | 100* | i | 1 | 103
CCOC(=O)c1sc(NCc2ccco2)c(-c2nc3ccccc3s2)c1N | 0 | 60 | 17 | -6 | 68* | i | 70* | 102 | Aptamer quench=-3.2
Cc1ccc(-c2cc(C(=O)N/N=C/c3ccco3)[nH]n2)cc1 | 0 | . | 2 | 13 | 87* | i | -1 | 100
c1ccc(-c2cc(N3CCOCC3)nc(-c3ccccc3)n2)cc1 | 0 | -3 | -6 | 4 | 0 | . | . | .
CC(C)(C)C(=O)CN1C(=O)NC2(CCCc3ccccc32)C1=O (centres undefined) | 0 | 13 | -5 | -2 | 2 | i | . | .
COc1ccc(-c2nc3ccccc3c(=O)n2CC(C)C)cc1 | 0 | 3 | 4 | -11 | 98* | i | -1 | 96
COc1ccc(OC)c(NC(=O)CCS(=O)(=O)c2cc3c(cc2C)NC(=O)CO3)c1 | 0 | -34 | 7 | 7 | 0 | i | . | . | GRK2 confirm 2=-3;FAM quench CP2=106
Cc1ccn2c(CNCC3OCCc4ccccc43)c(C(=O)N3CCCCCC3)nc2c1 (centres undefined) | 0 | -3 | -5 | . | 0 | i | 5 | 103
C#CCOCCOCCOCCNc1nc(N2CCN(C(=O)[C@H](Cc3cc4ccccc4[nH]3)n3cc([C@@H](N)CC(C)C)nn3)CC2)nc(N2CCN(C(=O)[C@H](Cc3cc4ccccc4[nH]3)n3cc([C@@H](N)CC(C)C)nn3)CC2)n1 | 0 | -11 | -1 | 6 | 70* | i | -49 | 96
Cc1cc(NC(=O)COC(=O)[C@@H]2CCCN2C(=O)c2cccs2)no1 | . | . | . | -4 | . | . | . | .
c1ccc2cc(OCCOCCOc3ccc4ccccc4c3)ccc2c1 | 0 | -6 | . | 23 | 55* | i | -4 | 101
SMILES | Efflux pump inh | ALR inh | HDAC3 inh | Rtt109 HAT inh | GRK2 aptamer HTS | Rce1 inhib | GRK2 inh confirm | FAM quench CP1 | others
COc1cccc(NC(=O)C(C)NS(=O)(=O)c2ccc(Br)cc2)c1 (centres undefined) | 0 | 1 | 2 | -4 | 41* | i | . | . | GRK2 confirm 2=-10;FAM quench CP2=99
CCc1ccc(C(C(=O)NCc2ccc(F)cc2)N(C(=O)c2csnn2)C2CC2)cc1 (centres undefined) | 0 | -17 | 2 | 1 | 0 | i | . | .
O=C(N/N=C/c1cccc(F)c1)c1c(O)c2ccccc2[nH]c1=O | 1 | -3 | -3 | -10 | 70* | i | 4 | 94
O=C(O)c1ccc(-n2cccc2/C=N\NC(=O)c2cc3cc(Br)ccc3o2)cc1 | 0 | 87* | 11 | -2 | 58* | i | 35 | 97
CN(C)CCCN(C(=O)CCSc1ccccc1)c1nc2cc3c(cc2s1)OCO3 | 0 | -1 | -2 | -7 | 68* | i | -10 | 101
COc1ccc(N2CCN(S(=O)(=O)c3c(C)n(C)c(=O)n(C)c3=O)CC2)cc1 | 0 | 14 | 9 | -6 | 0 | i | . | .
Cc1nnc(SCC(=O)NC(=O)Nc2ccc3c(c2)OCCO3)n1N | 0 | -8 | 12 | 12 | 46* | i | 1 | 100
COCc1cc(C)nc(N/N=C/c2ccc(Cl)c(Cl)c2)c1C#N | 0 | 56 | 2 | . | 85* | . | 2 | 101
COc1ccc([C@@H]2CC(=O)c3c(O)cc(O[C@@H]4O[C@H](CO[C@@H]5O[C@@H](C)[C@H](O)[C@@H](O)[C@H]5O)[C@@H](O)[C@H](O)[C@H]4O)cc3O2)cc1O | 0 | 43 | 7 | -7 | 56* | i | 9 | 111
Cc1ccccc1-c1nc(CN2CCCC(C(=O)NCc3cccnc3)C2)c(C)o1 (centres undefined) | 0 | -15 | 2 | -1 | 0 | i | 1 | 108
